A selection: hits, their analogues and other compounds. The true share with any hit is near 12%.
G9a block = inhibitors of human histone lysine methyltransferase G9a | Q96KQ7 | hit rate 8.8% among 350,000 | G9a H3K9 monomethylation, AlphaScreen, 2 h | Potency, µM (doses to about 102 µM), inactives show top-dose activity, negative = inhibition, usual class: inhibitors | AID 504332; note: % is set by controls: 0 for no effect and ±100 for the full control effect; nearly all actives have a fitted effect of over 75% in size
Target sequence (Q96KQ7 913-1193 limits assumed): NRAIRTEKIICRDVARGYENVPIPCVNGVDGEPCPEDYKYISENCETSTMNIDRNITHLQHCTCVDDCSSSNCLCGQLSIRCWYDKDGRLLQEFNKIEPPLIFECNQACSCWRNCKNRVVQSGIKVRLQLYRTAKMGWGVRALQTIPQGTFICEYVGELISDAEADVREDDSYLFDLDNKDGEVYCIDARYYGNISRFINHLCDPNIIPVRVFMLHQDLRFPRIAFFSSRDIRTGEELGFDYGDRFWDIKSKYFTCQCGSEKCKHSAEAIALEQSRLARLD
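Compounds were preincubated with 20 nM G9a for 15 min, after which biotinylated H3K9 peptide (500 nM) and SAM (20 uM) started a 2 h room-temperature reaction. Monomethylated product was quantified by antibody-based AlphaScreen chemiluminescence.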
HP1b binding inh = inhibitors of HP1-beta chromodomain binding to methylated histone tails | AlphaScreen HP1-beta / biotin-H3K9me3 peptide binding | hit rate 0.56% among 390,000 | AID 540317 | Potency, µM (top dose mostly 114 µM), without a hit: at the highest dose activity change, negative = inhibition, usual class: inhibitors; note: nearly all actives have a fitted effect of over 70% in size
Target sequence (P83916 whole entry, looked up): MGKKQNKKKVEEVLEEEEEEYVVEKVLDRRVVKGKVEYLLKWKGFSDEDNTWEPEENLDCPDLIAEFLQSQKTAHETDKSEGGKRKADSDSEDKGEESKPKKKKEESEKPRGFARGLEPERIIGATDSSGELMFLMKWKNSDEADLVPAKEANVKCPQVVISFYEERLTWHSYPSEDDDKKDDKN
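AlphaScreen: HP1-beta (50 nM) preformed 30 min with biotin-H3(1-18)K9me3 peptide (50 nM) in PBS pH 7.4, 0.01% Tween-20. Compound added for 30 min at RT, then streptavidin donor/nickel chelate acceptor beads (10 ug/mL) for 30 min.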
JMJD2A Tudor = blocks the human JMJD2A Tudor domain | AlphaScreen JMJD2A-Tudor / H3K4me3 peptide binding | Potency, µM (series often up to 114 µM), inactives show top-dose activity change, negative = inhibition, most hits filed as inhibitors | hit rate 4.4% among 390,000 | O75164; note: % is set by controls: 0 for no effect and ±100 for the full control effect; nearly all actives have a fitted effect of over 50% in size
BAZ2B inh = inhibitors of human BAZ2B bromodomain; AlphaScreen BAZ2B-H3K14Ac peptide displacement; Potency, µM (top dose mostly 114 µM), for inactives: top-dose activity change, negative = inhibition, hits mostly inhibitors; hit rate 4.4% among 360,000; note: % is set by controls: 0 for no effect and ±100 for the full control effect; nearly all actives have a fitted effect of over 60% in size
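Complex of BAZ2B and biotin-H3K14Ac (50 nM apiece) forms over 30 min at RT, then faces library compounds up to 110 uM for another 30 min; AlphaScreen beads added, 20 min dark incubation, luminescence read.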
Sfp PPTase inh = blocks B. subtilis Sfp PPTase activity; hit rate 3.5% among 310,000; Potency, µM, without a hit: largest response in the series, negative = inhibition, most hits filed as inhibitors; Q9F4F7; Biochemical Sfp PPTase activity, qHTS;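 note: the enzyme is Sfp with the accession as filed and its product quenches rhodamine fluorescence; 0% = enzyme reaction without inhibitor and -100% = no enzyme wells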
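After 15 min at room temperature with compound, 15 nM Sfp received 5 uM rhodamine-CoA plus 12.5 uM BHQ-2-ybbR (50 mM Hepes pH 7.6, 10 mM MgCl2). Rate came from the fluorescence difference over 30 min, ex 525/em 598 nm.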
L3MBTL1 inh = blocks human L3MBTL1; hit rate 0.66% among 230,000; AlphaScreen L3MBTL1–H3K9me1 peptide binding; Potency, µM (series often up to 57.1 µM), without a hit: at the highest dose activity, negative = inhibition, most hits filed as inhibitors; Q9Y468; note: % is set by controls: 0 for no effect and ±100 for the full control effect; nearly all actives have a fitted effect of over 60% in size
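AlphaScreen assay: L3MBTL1 (50 nM final) was preincubated 30 min at room temperature with biotinylated H3(1-15)K9me1 peptide (75 nM final), then 30 min with library compounds; streptavidin donor and nickel chelate acceptor beads (10 ug/mL final) added, 30 min dark.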
* = called active by the depositor; [ ] = dose if it differs, or a comment. Calls come from the whole dose curve; as a rule, active = well fitted curve in the direction sought with a large enough effect; inconclusive = small, poorly fitted or top-dose-only effect, or another doubt; inactive = no such curve, though single readings can be large; an effect the other way counts as inactive or inconclusive. Potency is the fitted concentration of half-maximal effect.

What do the screens show for `CN1CCc2c(sc(NC(=O)Cc3ccc(F)cc3)c2C(N)=O)C1`?
G9a block: 3%[59 µM]; HP1b binding inh: 24%; JMJD2A Tudor: -12%; BAZ2B inh: -4%; Sfp PPTase inh: 8%

How did COc1ccc(/C=C2\SC(=S)N(CCCC(=O)N3CCCCC3CCO)C2=O)cc1 (stereo not given) do in these assays?
G9a block: -4%[0.0925 µM]; HP1b binding inh: -24%; JMJD2A Tudor: 35µM*; BAZ2B inh: 7.9µM*; Sfp PPTase inh: -11%

What do the screens show for `Cc1cccc(C2N3CC4(C(C)C)CN2CC(C(C)C)(C3)C4=O)c1` (stereo not given)?
G9a block: -12%[59 µM]; HP1b binding inh: 47%; JMJD2A Tudor: 1%; BAZ2B inh: 13%

Results for COc1cccc(C2C=C(c3ccc(OC)cc3OC)Nc3nnnn32)c1 (stereo not given) ?
G9a block: 45µM*; HP1b binding inh: 83%; JMJD2A Tudor: 12%; BAZ2B inh: -1%; Sfp PPTase inh: -12%; L3MBTL1 inh: 1%

Results for N#C/C(=C\c1coc2ccccc2c1=O)C(N)=S ?
G9a block: 1.8µM*; HP1b binding inh: inconclusive; JMJD2A Tudor: -32%; BAZ2B inh: inconclusive; Sfp PPTase inh: -103%; L3MBTL1 inh: inconclusive

How did O=S(=O)(c1cccc(-c2n[nH]c(=S)n2C2CCCC2)c1)N1CCOCC1 do in these assays?
G9a block: 10µM*; HP1b binding inh: 12%; JMJD2A Tudor: 4µM*; Sfp PPTase inh: -10%

Results for O=C(NNC(=O)c1ccccc1Br)c1ccncc1 ?
G9a block: -3%; HP1b binding inh: 47%; JMJD2A Tudor: -4%; BAZ2B inh: 6%; Sfp PPTase inh: 9%; L3MBTL1 inh: 5%

How did O=C(Nc1ccccc1F)c1ccc(CN2CCN(c3ccccc3)CC2)cc1 do in these assays?
G9a block: 79µM*; HP1b binding inh: -2%; JMJD2A Tudor: inconclusive; BAZ2B inh: -39%; Sfp PPTase inh: 20%; L3MBTL1 inh: -4%

How did CCC(C)/C(C)=N/Nc1ccc(S(N)(=O)=O)cc1[N+](=O)[O-] (stereo not given) do in these assays?
G9a block: inconclusive; HP1b binding inh: inconclusive; JMJD2A Tudor: inconclusive; Sfp PPTase inh: -6%; L3MBTL1 inh: -23%

How did O=C(Cn1c(C(F)(F)F)nc2ccccc21)N1CCCC1 do in these assays?
G9a block: -8%; HP1b binding inh: 29%; JMJD2A Tudor: -17%; BAZ2B inh: 8%; Sfp PPTase inh: 20%

What do the screens show for `CCCC(=O)N(c1ccc2oc(C)c(C(C)=O)c2c1)S(=O)(=O)c1ccc(C)c([N+](=O)[O-])c1`?
G9a block: -7%[59 µM]; HP1b binding inh: 34%; JMJD2A Tudor: -13%; BAZ2B inh: 5%; Sfp PPTase inh: -8%; L3MBTL1 inh: 0%

How did COC(=O)c1ccc(C)cc1 do in these assays?
HP1b binding inh: 45%; JMJD2A Tudor: -7%; L3MBTL1 inh: 2%

Results for COCCN1CCc2c(C)nc3c(-c4ccc(OC)c(OC)c4)cnn3c21 ?
G9a block: 79µM*; HP1b binding inh: 34%; JMJD2A Tudor: -7%; BAZ2B inh: -5%; Sfp PPTase inh: 0%; L3MBTL1 inh: -2%

Results for CCCc1cc(C(N)=O)c(NC(=O)c2ccoc2C)s1 ?
G9a block: inconclusive; HP1b binding inh: inconclusive; JMJD2A Tudor: inconclusive; BAZ2B inh: -36%; Sfp PPTase inh: 13µM*; L3MBTL1 inh: 3%

Results for COc1cc2c(C#N)c(N3CCN(C)CC3)nc(N)c2c(N)n1 ?
G9a block: 50µM*; BAZ2B inh: 4%; Sfp PPTase inh: 8%

What do the screens show for `COc1ccc(OC)c(CNC(=O)c2cc3c(-c4ccc(OC)c(OC)c4)nn(C)c3s2)c1`?
G9a block: inconclusive; HP1b binding inh: 37%; JMJD2A Tudor: -27%

What do the screens show for `COc1ccc2cc1Oc1ccc(cc1)CC1c3c(cc4c(c3Oc3cc5c(cc3OC)CCN(C)C5C2)OCO4)CCN1C` (stereo not given)?
G9a block: -10%[2.33 µM]; Sfp PPTase inh: 4%

How did C#CCOCCOCCOCCNc1nc(N2CCOCC2)nc(N2CCN(C(=O)[C@H](CCCCN)n3cc(CCC(=O)O)nn3)CC2)n1 do in these assays?
HP1b binding inh: 23%; JMJD2A Tudor: -10%

What do the screens show for `O=C(c1ccco1)N1CCN(C(c2ccccc2Cl)c2nnnn2Cc2cccs2)CC1` (stereo not given)?
G9a block: inconclusive; HP1b binding inh: -6%; JMJD2A Tudor: -18%[11.4 µM]; BAZ2B inh: -32%; Sfp PPTase inh: -8%; L3MBTL1 inh: -13%

How did N#Cc1ccsc1NC(=O)CCc1ccccc1 do in these assays?
G9a block: 25µM*; HP1b binding inh: 14%; JMJD2A Tudor: -14%; BAZ2B inh: inconclusive; Sfp PPTase inh: 8%; L3MBTL1 inh: 2%

How did COC(=O)c1ccc(NC(=O)CSc2nnc3c4ccccc4n(C(C)C)c3n2)cc1 do in these assays?
G9a block: -31%[59 µM]; HP1b binding inh: 24%; JMJD2A Tudor: -13%; BAZ2B inh: -14%

What do the screens show for `Cc1nc2cnc(N3CCOCC3)nc2n(C2CC2)c1=O`?
G9a block: -3%[0.501 µM]; Sfp PPTase inh: 12%

Results for COc1cc(NC(=O)CN(C)CCOc2ccccc2)c(C)cc1[N+](=O)[O-] ?
G9a block: -15%; HP1b binding inh: 28%; JMJD2A Tudor: inconclusive; BAZ2B inh: -24%; Sfp PPTase inh: 3%

Results for CCOc1ccc(NC(=O)Cn2nnc(-c3ccc(C(N)=O)cc3)n2)cc1S(=O)(=O)N1CCCC1 ?
G9a block: 79µM*; HP1b binding inh: 6%; JMJD2A Tudor: -23%; BAZ2B inh: -7%; L3MBTL1 inh: -7%

How did COc1ccccc1N(C(=O)c1snc(C(N)=O)c1N)C(C(=O)NC1CCCC1)c1ccco1 (stereo not given) do in these assays?
G9a block: -12%; HP1b binding inh: 26%; JMJD2A Tudor: -29%; BAZ2B inh: -5%; Sfp PPTase inh: 8%; L3MBTL1 inh: inconclusive

How did O=[N+]([O-])c1ccc(-c2csc(N/N=C/c3cccnc3)n2)cc1 do in these assays?
HP1b binding inh: 4%; JMJD2A Tudor: -17%; BAZ2B inh: inconclusive; Sfp PPTase inh: -3%; L3MBTL1 inh: -6%

How did CCCc1nc2c(C)cc(C)cc2c(N)c1CC do in these assays?
G9a block: inconclusive; HP1b binding inh: -11%; JMJD2A Tudor: 4.5µM*; BAZ2B inh: -34%; Sfp PPTase inh: 0%; L3MBTL1 inh: 7%

How did CCOC(=O)c1sc(NC(=O)c2ccc(OC(C)=O)cc2)nc1C do in these assays?
G9a block: 0%; HP1b binding inh: 22%; JMJD2A Tudor: 0%; BAZ2B inh: -18%; Sfp PPTase inh: 18%; L3MBTL1 inh: -5%

Bioassay records from PubChem.
